Test results published in the supplement of paper PMC6555819.

Tests used:
Experiment in all cases: PBM binding z-score (relative to random genomic background probes); higher = stronger binding; sequences stand for … in GC…GCGATTGACAGCGTAGAATGAAGG
[1] = test system: RARb homodimer (NR concentration 270 nM)
Outline: (§1)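 On custom Agilent 4×180K arrays, double-stranded probes with 34-nt variable regions carried direct-repeat seeds, single-nucleotide variants, half-site ablations or random human genomic background. Ligand-free nuclear receptor dimers were applied for 1 h, and binding was read with antibodies against each partner (one per run). Binding z-scores come from regression-normalized fluorescence, with the random background probes as reference.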

[2] = test system: RARg:RXRa (NR concentration 270 nM, RXRa partner concentration 90 nM)
Outline: as §1

[3] = test system: RARg homodimer (NR concentration 270 nM)
Outline: as §1

[4] = test system: RXRa DBDmut IVT, anti-RXR (DBD mutation: RXRa K156A/R161A, NR concentration 90 nM)
Outline: as §1

[5] = test system: RXRa homodimer (NR concentration 180 nM)
Outline: as §1

[6] = test system: THRa:RXRa (NR concentration 90 nM, RXRa partner concentration 90 nM)
Outline: as §1

[7] = test system: THRa homodimer (NR concentration 90 nM)
Outline: as §1

[8] = test system: VDR homodimer (NR concentration 270 nM)
Outline: as §1

| Sequence | PBM binding z-score [1] | PBM binding z-score [2] | PBM binding z-score [3] | PBM binding z-score [4] | PBM binding z-score [5] | PBM binding z-score [6] | PBM binding z-score [7] | PBM binding z-score [8] |
| --- | --- | --- | --- | --- | --- | --- | --- | --- |
| CAAACTAGGTCACCGGAAGGTCACAGTCCGCATG | 5.72 | 8.31 | 7.76 | 2.19 | 6.67 | 4.49 | 3.69 | 3.04 |
| CAAACTAGGTCAAAGGGCAAAGTCGAGCCAACCA | 3.81 | 6.04 | 5.28 | 1.76 | 7.35 | 3.56 | 0.847 | 1.06 |
| CCTACTGGTCCAAAAAGGTCATTGATGCCGATAA | 4.58 | 4.42 | 4.17 | 1.56 | 4.74 | 3.35 | 1.18 | 3.81 |
| CTCGAAAGGTCGTGCTCAGGGGAGTATACCAAAC | 2.53 | 4.03 | 3.44 | 2.02 | 4 | 2.77 | 0.415 | 1.13 |
| CAAACTAGGTCAAAAGTCAAAGTCGAGCCAACCA | 2.64 | 4.67 | 4.23 | 1.61 | 5.2 | 2.55 | 0.407 | 0.387 |
| CGTCCAAGGTCAAAGGTCAGTCAAGAGATGACGG | 5.67 | 8.89 | 8.17 | 4.11 | 10.3 | 4.85 | 2.87 | 3.58 |
| TCTTGTAGATCAATACAGGTTAAGAAAGTGCGCT | 0.644 | 0.423 | 0.26 | 1.25 | 0.787 | 1.46 | -0.0772 | 0.463 |
| CCTTCTGGGCCAAAAAGGTCATTGATGCCGATAA | 4.2 | 4.63 | 4.26 | 1.29 | 4.8 | 2.87 | 0.411 | 2.86 |
| CGAACGAGGGCATAAGTTGATAGCAAATGCCGAT | 0.864 | 1.23 | 1.25 | 2.53 | 0.665 | 0.587 | -0.473 | 1.04 |
| ATATGTAGGTTACATCCGGGTAATTCAGGCTATG | 0.673 | 1.08 | 1.06 | 0.788 | 0.887 | 2.3 | 0.727 | 0.278 |
| GCAGACAGGTGAAATGCAGGTAACTCAGGGTGGC | 0.337 | 0.64 | 0.23 | -0.341 | 0.602 | 1.38 | -0.107 | -0.285 |
| TCATCTAGGTAAATGCTAGGTGAAAGTCCGATCT | 0.149 | 0.279 | 0.0447 | 1.17 | 0.38 | 1.28 | 0.631 | -0.208 |
| GCTATTAGTTGAAATGGCAACCGAATGATTCTCG | -0.503 | -0.0997 | 0.311 | 0.893 | -0.164 | -0.279 | -0.241 | 0.0264 |
| ACTTACGGGTCAACGAGGTTATAGCCCGCGTATA | 3.68 | 5.54 | 4.99 | 2.37 | 6.11 | 3.97 | 1.14 | 3.48 |
| CCGACTGGGGCAAGGTTACAATAACGCACAGCCA | 1.47 | 1.1 | 1.24 | -0.315 | 1.27 | 1.09 | -0.205 | 0.439 |
| GGACCGAGGGCATTCGAGTTGATAGCATGGCGAT | 0.78 | 1.2 | 1.14 | 2.61 | 0.753 | 3.46 | -0.46 | 3.18 |
| CCTAACGGGTCACTCCAGGTTATAGCATCGGAGT | 2.75 | 3.8 | 3.98 | 1.23 | 3.26 | 4.85 | 0.619 | 1.5 |
| TCTATTAGTTGATTAGGGCGACCGAAACAGCGGA | 0.492 | 0.141 | 0.348 | 1.14 | 0.378 | 0.191 | 0.249 | 0.212 |
| GCTGCTAGGACAACTGATGGTCAGCTAAAGCTCG | 0.137 | -0.166 | 0.37 | -0.0279 | -0.722 | 0.434 | -0.447 | -1.49 |
| GCTTACTGGTCAAAGGTTATAGCATGAATAGAAT | 1.78 | 3.91 | 1.68 | 0.714 | 4.35 | 1.87 | -0.137 | 0.435 |
| CCTAGTTGGACAGGAGGTCACACACCGGATATGA | 3.81 | 4.2 | 3.71 | 1.02 | 3.96 | 3.41 | 2.18 | 2.39 |
| CCGAGTAGGTGATGGGGCATTCAGGCAACGGTGA | 0.69 | 0.024 | -0.0731 | -0.961 | 0.074 | 0.211 | -0.0233 | -0.306 |
| ATAATGAGGTTACCAAAGATCAGGGAAACGCTTG | 1.15 | 2.37 | 1.95 | 1.32 | 2.72 | 2.8 | 1.1 | 0.486 |
| TCCTGTAGATCAATAGAGGTTAAGAAAGTGCGCT | 1.25 | 0.701 | 0.381 | 1.41 | 1.19 | 2.29 | -0.00152 | 0.39 |
| CGTGAAAGTTCAAGGTAACGTAACAGAAAGCAGC | 3.23 | 5.05 | 5.85 | 4.44 | 4.04 | 3.07 | 0.878 | 3.01 |
| CCTGCTAGGTCAATGGTCAGCTATAGCAGCTCGC | 3.2 | 3.54 | 4.59 | 1.75 | 2.21 | 2.26 | 0.61 | 0.24 |

| Sequence | PBM binding z-score [1] | PBM binding z-score [2] | PBM binding z-score [3] | PBM binding z-score [4] | PBM binding z-score [5] | PBM binding z-score [6] | PBM binding z-score [7] | PBM binding z-score [8] |
| --- | --- | --- | --- | --- | --- | --- | --- | --- |
| CAAACTAGGTCACAGAGGTCAAAGTACGTGCGTA | 5.51 | 7.48 | 7.65 | 3.46 | 7.8 | 4.75 | 2.64 | 6.77 |
| CAAACTCGGTCAAGGTCAAAGTCGGTTTGTGCCA | 4.47 | 5.26 | 5.55 | 2.48 | 4.82 | 4 | 3.53 | 4.43 |
| TCGAGGAGGTTAGGGGCATTCAGAATGGCGTCGA | 1.36 | 0.847 | 0.702 | 0.518 | 1.22 | 1.34 | 0.547 | 1.07 |
| ATCGCAAGGTCGAGGTGAGTATAGAGAAAGGGAA | 1.76 | 2.55 | 2.56 | 0.563 | 2.35 | 2.62 | 0.694 | 0.322 |
| CATCAAAGTTCAAGGTAACGTAACAGAAAGCAGC | 3.8 | 5.15 | 5.74 | 4.51 | 4.38 | 3.04 | 1.39 | 3.49 |
| GATACATGGTCAGCTAGAGGCCAGAGTATGGAAA | 0.679 | 1.39 | 0.818 | -0.556 | 0.128 | -0.168 | -1.01 | -0.418 |
| AATACAGGGTCACCAGGCCAGAGTAGGTACGAAT | 3.63 | 6.17 | 6.17 | 2.62 | 7.47 | 3.85 | 1.88 | 2.7 |
| GATACAGGGTCAAGGCCAGGGTACGCGTATTGAT | 3.96 | 5.8 | 4.85 | 2.61 | 5.97 | 3.95 | 1.51 | 2.65 |
| GCTGCTAGGTCAGCTTGGTCAGCTAACGGGTACG | 2.8 | 2.8 | 3.88 | 0.514 | 1.1 | 1.73 | 0.547 | -0.161 |
| TTGAGTAGGTTACCAATGGGGCATTCAGCTTTCT | 1.02 | 1.46 | 0.739 | 0.192 | 0.569 | 0.168 | -0.426 | 0.0569 |
| CCTAGTTTGTCAGGAGGTCACACACCGGATATGA | 4.01 | 4.61 | 3.87 | 1.93 | 4.52 | 3.62 | 2.87 | 3.26 |
| GCTCGCAGGCCATTTGGGTCACTCAATGACGGGC | 1.93 | 1.23 | 1.41 | 0.0952 | 0.671 | 1.93 | 0.651 | 0.416 |
| ATATGTGGGTTAGCTGGGGTCATTCAGACTAGGC | 3.54 | 3.97 | 2.93 | 2.16 | 5.59 | 5 | 3.84 | 5.73 |
| CTTTACGGGTCACGAGGTTATAGCACGACGAGCG | 4.15 | 6.33 | 5.71 | 2.53 | 7.44 | 3.92 | 1.66 | 2.28 |
| GTACCAAGGTCAATAGGTCGTTGATGAGTAGGCG | 4.86 | 6.58 | 5.59 | 2.86 | 5.66 | 3.68 | 1.77 | 2.55 |
| CCGACTGGGGCAAAGATTACCATACTCAGTACGA | -0.379 | 0.0799 | 0.405 | 0.314 | -0.0917 | -0.407 | -0.518 | -0.37 |
| CCGACTGGGGCGTAAGGTTACCATAAGCCAGCCC | 1.23 | 0.788 | 0.295 | -0.36 | 0.979 | 1.92 | 0.973 | -0.426 |
| CTCGAAACGTCGTGCTCAGGTGAGTATACCAAAC | -0.132 | -0.476 | -0.311 | -0.187 | -0.479 | 0.94 | 0.555 | -0.446 |
| TAGCCTGGGTCAGATCGGGCCAGTATACGCTATA | 1.61 | 2.42 | 2.86 | -1.34 | 1.46 | 4.11 | -0.483 | -1.02 |
| CGTTACGGGTCACTCCAGGTTATAGCATCGGAGT | 3.08 | 4.49 | 4.8 | 1.5 | 4.86 | 4.97 | 0.567 | 1.17 |
| ATACCAAGGTGATCGTGAGGGCGTTGATACTAAC | 1.07 | 0.664 | 0.461 | 0.501 | 0.36 | 2.16 | 1.23 | 1.36 |
| ACTAGTTGGTCAGCTGAGTTCACACACAATTCGG | 2.53 | 1.78 | 2.11 | 2.27 | 1.64 | 3.33 | 1.05 | 6.71 |
| TAGCCTAGGTCATTCAGGGGCCAGTACAGAAAGC | 3.28 | 5.87 | 4.35 | 1.94 | 2.7 | 3.4 | 0.784 | 1.56 |
| GCGACTGAGGCAAAGCAGGTTACCATAAGGTTGG | 0.0198 | 0.00383 | -0.272 | -0.374 | 0.123 | 1.54 | -0.231 | -0.64 |
| TCATATAGGTAATACAGATGAAAGTCGGCATCTA | -0.481 | 0.349 | 0.543 | 1.28 | 1.09 | -0.0206 | -0.254 | 0.0563 |
| CGTCAAAGTTCAAGGTAACATAACAGAAAGCAGC | 3.84 | 5.43 | 6.33 | 4.63 | 4.69 | 2.92 | 1.05 | 2.9 |
